# Compounds with a hit are over-represented: about 4.1% of the library has one in this group of screens.
# hcDAF-12 act: activators of H. contortus DAF-12 nuclear receptor; activation, % at 6.8 µM; 370,000 compounds, 1.4% hits; HEK293 hcDAF-12 lit1-tk-luc reporter, luminescence; 0% DMSO, 100% Δ7-dafachronic acid;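 active means activation above the mean of all tested compounds plus 3 SD, cut at about 5.5% in these data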;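 further: 100% = response to 3 µM Δ7-dafachronic acid high control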
# DAX1 inh-1: inhibitors of human orphan nuclear receptor DAX1 (NR0B1); HEK293 Gal4-DAX1 luciferase reporter, luminescence; 340,000 compounds, 0.99% hits; inhibition, % at 6.75 µM; P51843;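 active means inhibition above the mean over all tested compounds plus 3 SD, cut at about 4.2% in these data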;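 further: 0% = DAX1-transfected cells with DMSO and 100% = empty-vector control cells with DMSO; inhibition shows as a rise in luminescence from relieved DAX1 repression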
# Target sequence (P51843 207-470 limits assumed): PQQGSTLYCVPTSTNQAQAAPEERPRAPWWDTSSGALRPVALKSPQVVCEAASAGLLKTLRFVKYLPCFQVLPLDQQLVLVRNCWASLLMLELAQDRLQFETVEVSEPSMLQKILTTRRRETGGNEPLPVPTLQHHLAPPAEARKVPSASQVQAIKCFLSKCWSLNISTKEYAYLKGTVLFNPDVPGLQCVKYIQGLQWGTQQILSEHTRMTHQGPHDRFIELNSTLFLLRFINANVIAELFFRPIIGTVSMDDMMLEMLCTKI
# ssDAF-12 act: activates DAF-12 receptor from parasite S. stercoralis. HEK293 ssDAF-12/GRIP1 lit1-tk-luc reporter, luminescence; % of 3 µM dafachronic acid response. activation, % at 6.8 µM. 370,000 compounds, 1% hits. AID 652126;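 active means activation above the mean over all tested compounds plus 3 SD, cut at about 0.9% in these data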;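 further: 0% = DMSO-only wells and 100% = 3 µM delta7-dafachronic acid wells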
# hgDAF-12 ag: activates the H. glycines DAF-12 receptor ligand-binding domain; AID 687014; 370,000 compounds, 1.8% hits; HEK293 GAL4-hgDAF12 UAS-luciferase reporter, agonist luminescence; normalized to butyrate control; activation, % at 6.8 µM;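 active means activation above a cutoff set at the mean of all screened compounds plus 3 SD, cut at about 10% in these data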;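 further: 0% = DMSO wells and 100% = sodium butyrate wells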
# DAX1 inh-2: DAX1 (NR0B1) inhibition, primary screen | HEK293T StAR-luciferase reporter, SF-1/DAX-1 repression relief | inhibition, % at 6.8 µM | 370,000 compounds, 1.1% hits | AID 652010;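 active means inhibition above the mean over all tested compounds plus 3 SD, cut at about 3.6% in these data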;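 further: 0% = DAX-1 cells with DMSO and 100% = cells lacking DAX-1 with DMSO; higher inhibition means more luminescence from relief of DAX-1 repression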
# * = called active by the depositor; x = no result shown.
SMILES,hcDAF-12 act,DAX1 inh-1,ssDAF-12 act,hgDAF-12 ag,DAX1 inh-2
CCCn1c(-c2ccc[nH]c2=O)nc2cc(C)c(C)cc21,3,4.4*,1.1*,8,3
O=C(NCc1ccccc1)N1CCC(c2nc3ccc(Cl)cc3[nH]2)CC1,-4,x,-2,-2,1
O=C(Nc1nccs1)c1ccc2c(c1)OCO2,4,2,0,11*,1
C/C(=N\O)c1ccc2c3c([nH]c2c1)CCCC3,-1,1,-1,11*,0
COc1cc(NC(=O)CSc2nnc3c(C)cc4cc(C)cc(C)c4n23)c(C(=O)O)cc1OC,1,-1,0,11*,0
Cc1nc2c([nH]c3ccccc32)c(=O)n1N,3,x,1.2*,2,0
CCOC(=O)/C(C#N)=C/C1=C(N2CCOCC2)C(C)(C)OCC1,0,4.3*,-1,0,1
Cc1ccccc1-n1ncc(C(C)NC(=O)c2ccccc2)c1C (centres undefined),0,2,-2,1,-1
CN(CCO)c1cccc2c1S(=O)(=O)N(Cc1cn(Cc3cccc(C(F)(F)F)c3)nn1)Cc1ccccc1O2,1,x,0,1,0
c1ccc(CSCc2cn3ccccc3n2)cc1,3,2,0,13*,1
C/C(=N\NC(=S)NC1CCCCC1)c1ccc(Cl)c(Cl)c1,-1,25*,-2,-2,0
CC(C)C(=O)N=c1sc2cc(F)cc(F)c2n1C,1,0,-1,-2,0
O=C(Nc1cccnc1Cl)c1ccc(Cl)cc1,1,2,0,12*,1
CCOC(=O)c1cnc(SCC(C)C)nc1N,2,2,0,11*,3
CCOc1ccc(C(C)NC(=O)Cc2ccccc2F)cc1OCC (centres undefined),0,0,-1,0,1
Cc1ccc(CNC(=O)C2CCC(=O)N(CCc3ccc(Cl)cc3)C2)s1 (centres undefined),-1,1,1.1*,2,-1
C[C@@H]1CN(c2ccc(N3CCNC[C@H]3C)cc2C#N)C[C@H](C)O1,-1,x,0,-1,-2
Cn1c(N)c(C(=O)/C=C/c2ccccc2)c(=O)[nH]c1=O,3,2,1.1*,9,1
CCN(CC)CCNC(=O)c1cccc(NC(=O)C(=O)c2ccccc2NC(C)=O)c1,5.9*,1,0,4,0
O=C1NC[C@H](Cc2ccccc2)N(CC2CCN(CC3CCCC3)CC2)C1=O,-2,-1,-1,0,0
Cc1ccc(Cl)cc1N1CCN(C(=O)Cc2c(C(=O)O)[nH]c3ccccc23)CC1,5,1,1.2*,-2,0
CCCSc1nnc(CSc2ncccn2)n1C,5.9*,0,-1,7,0
O=C1Nc2ccccc2OC1CC(=O)N1CCN(c2cccc(C(F)(F)F)c2)CC1 (centres undefined),0,0,-2,-2,0
Cc1c(Br)c(C(=O)N2CCc3ccccc32)nn1C,1,4.4*,-1,10,2
Cc1c(C(=O)OCC(C)(C)CN(C)C)oc2ccccc12,0,2,-1,7,4.0*
SMILES,hcDAF-12 act,DAX1 inh-1,ssDAF-12 act,hgDAF-12 ag,DAX1 inh-2
Cc1cc(C)n2nc(C(=O)Nc3ccc4c(c3)OCO4)nc2n1,0,0,-1,2,2
O=c1oc2cc(O)ccc2c2ccccc12,0,0,-2,0,0
COc1ccccc1CC(=O)Nc1cc(C)ccn1,5,0,1.3*,6,1
Cc1ccc(-c2nc3c4ccccc4ccn3c2Cc2cccc(F)c2)cc1,4,x,0,2,1
O=C(Nc1ccc(CN2CCOCC2)cc1)c1ccccc1F,2,0,0,12*,3
Cc1ccc(NCCC(=O)c2ccc(Cl)cc2)cc1C,1,0,0,1,-1
NC(=O)c1ccccc1NC(=O)/C=C/c1ccc(Cl)cc1,2,-1,0,13*,1
COc1cc(OC)cc(C(=O)NC(=S)NNC(=O)c2cnccn2)c1,-1,1,-2,1,0
COc1ccc(CCN(Cc2cccs2)S(=O)(=O)c2ccc(C)s2)cc1OC,-2,x,-2,0,-3
Cc1cc(NC(=O)CCC(=O)N(CC(=O)NCC2CCCO2)c2ccc(F)c(Cl)c2)no1 (centres undefined),-2,4.2*,-1,-1,0
O=C(CSc1nc2ccccc2nc1N1CCCC1)N1CCN(C(c2ccccc2)c2ccccc2)CC1,0,x,-1,1,-1
Cc1csc(NC(=O)c2ccc(C)o2)n1,1,1,1,12*,2
COc1ccc(NC(=O)C2(C)CCN2C(=O)c2ccc(C(C)(C)C)cc2)cc1OC (centres undefined),-2,x,-2,-2,-3
O=C(Oc1cccc2ccccc12)c1ccco1,6.0*,0,-1,-2,0
C=CC[C@]12C[C@@]3(O[C@H](C4CCCCC4)N=C3C[C@H](c3ccc(OC)cc3)[C@H]1C)N(Cc1ccncc1)C2=O,-1,x,-2,-1,-1
CCOC(=O)[C@]12CCCC=C1N(CCc1ccc(Cl)cc1)C(=O)[C@@H]2CC(=O)NCCC(C)C,-3,x,-2,1,0
Cc1noc(C)c1-c1ccc(C(=O)NC2CCCCC2)c2occc12,-1,x,1.7*,5,0
C/C(Cn1cnc([N+](=O)[O-])n1)=N\NC(=O)c1ccccc1F,1,1,1,11*,1
Cn1cccc1C(=O)OCC(=O)NC1CCS(=O)(=O)C1 (centres undefined),1,2,2.5*,-1,0
CCCCN(Cc1nc2ccccc2c(=O)[nH]1)C(=O)COc1ccc(F)cc1Cl,1,2,-1,-1,-1
COc1ccc(NC(=O)CSc2nnc(-c3ccc(F)cc3)o2)cn1,1,2,0,9,4.0*
Nc1n[nH]c(N)c1N=Nc1ccc2c(c1)OCO2,2,4.8*,-1,9,1
Cc1cccc(Cn2cc(CN3CC(N4CCN(CCOC(=O)c5cc6ccccc6o5)CC4)CS3(=O)=O)nn2)c1 (centres undefined),1,x,0,-1,0
C/C(CC(=O)Nc1ccc(F)cc1)=N\NC(=O)c1ccccn1,4,0,-1,11*,2
O=C(CCc1ccccc1-c1ccccc1CCNC(=O)c1ccc(F)c(F)c1)NCc1ccccc1,-1,x,-1,-2,0

# High-throughput results: PubChem BioAssay, The Scripps Research Institute Molecular Screening Center
